Measurements: PubChem BioAssay (NCATS)
Records with an inconclusive call do not appear. Where a call stands in place of a potency, no number is given. Calls of active or inactive are those of the source. Unless noted, calls come from the whole dose curve; as a rule, active = well fitted curve in the direction sought with a large enough effect; inconclusive = small, poorly fitted or top-dose-only effect, or another doubt; inactive = no such curve, though single readings can be large; an effect the other way counts as inactive or inconclusive.

How the values were obtained:
[1] = molecular target: Calcium and integrin-binding protein 1 (Homo sapiens) (UniProt Q99828); assay: Primary qHTS for Identification of Calcium Integrin Binding Protein 1 (CIB1) Competitor (AID 1508620);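 note: GST tagged CIB1 binding a fluorescein labelled alphaIIb integrin peptide tracer; top concentration of the series differs between compounds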
Sequence of Calcium and integrin-binding protein 1 (Homo sapiens) (Q99828 whole entry, looked up): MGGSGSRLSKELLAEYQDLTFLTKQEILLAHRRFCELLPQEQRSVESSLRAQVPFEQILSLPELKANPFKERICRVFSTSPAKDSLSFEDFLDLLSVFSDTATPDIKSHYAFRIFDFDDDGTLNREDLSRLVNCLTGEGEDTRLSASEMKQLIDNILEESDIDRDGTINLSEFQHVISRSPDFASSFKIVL
Procedure, shortened: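 CIB1-GST (1 uM final) and compound incubated 15 min at room temperature before adding FITC-alphaIIb peptide tracer (100 nM final). Competition for binding read by fluorescence polarization (ex 480, em 540) after another 15 min at room temperature.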

[2] = Primary qHTS for small molecule stabilizers of the endoplasmic reticulum resident proteome: Secreted ER Calcium Modulated Protein (SERCaMP) assay (AID 1508630)
Procedure, shortened: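 The SH-SY5Y reporter protocol was run at 3 concentrations up to 38.3 uM (primary) or 11 concentrations (follow-up): 16 h compound, 100 nM thapsigargin for 4 h, then extracellular luciferase luminescence.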

[3] = molecular target: Cytochrome P450 2D6 (Homo sapiens) (UniProt P10635); assay: Cytochrome P450 family 2 subfamily D member 6 (CYP2D6) small molecule antagonists: luciferase biochemical (cell-free) qHTS assay (AID 1645840; active = well fitted curve in the direction sought with a large enough effect in the repeat runs; an effect the other way counts as inactive or inconclusive; note: nearly all actives have a fitted effect of over 55% in size; note: potency is the fitted concentration of half-maximal effect)
Sequence of Cytochrome P450 2D6 (Homo sapiens) (P10635 whole entry, looked up): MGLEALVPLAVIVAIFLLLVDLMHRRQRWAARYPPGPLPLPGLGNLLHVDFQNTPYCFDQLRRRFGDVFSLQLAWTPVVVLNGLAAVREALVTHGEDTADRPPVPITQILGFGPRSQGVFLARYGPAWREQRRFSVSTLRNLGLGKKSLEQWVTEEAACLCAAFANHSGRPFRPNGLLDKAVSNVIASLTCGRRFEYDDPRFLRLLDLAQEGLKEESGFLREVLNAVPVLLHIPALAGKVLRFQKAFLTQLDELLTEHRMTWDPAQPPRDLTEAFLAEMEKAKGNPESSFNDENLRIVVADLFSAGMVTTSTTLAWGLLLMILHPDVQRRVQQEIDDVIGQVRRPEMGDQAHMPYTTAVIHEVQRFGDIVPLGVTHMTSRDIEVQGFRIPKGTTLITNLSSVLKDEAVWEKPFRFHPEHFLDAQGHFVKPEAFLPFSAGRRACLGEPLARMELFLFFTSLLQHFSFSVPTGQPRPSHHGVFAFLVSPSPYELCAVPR
Procedure, shortened: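 P450-Glo CYP2D6 system: proluciferin substrate converted by enzyme to luciferin, read by luminescence proportional to activity. Enzyme-substrate mix with compound 10 min at room temperature, then NADPH regeneration 1 h before detection reagent.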

| SMILES | Potency [1] | Potency [2] | Potency [3] |
| --- | --- | --- | --- |
| CC(C)(C)c1nc(-c2cccc(NS(=O)(=O)c3c(F)cccc3F)c2F)c(-c2ccnc(N)n2)s1 | inactive | inactive | inactive |
| CCCCC(C=O)NC(=O)C(CC(C)C)NC(=O)OCc1ccccc1 (configuration not stated) | inactive | inactive | – |
| CCOC(=O)[C@H]1O[C@H]1C(=O)N[C@@H](CC(C)C)C(=O)NCCC(C)C | inactive | inactive | – |
| C[C@H]1[C@H](O)O[C@@H]2O[C@@]3(C)CC[C@@H]4[C@H](C)CC[C@@H]1[C@@]24OO3 | inactive | inactive | – |
| CCc1cc(-c2n[nH]c(C)c2-c2ccc3c(c2)OCCO3)c(O)cc1O | inactive | inactive | 4.25 µM (active) |
| O=C(c1ccc(C=Cc2n[nH]c3ccccc23)cc1)N1CCNCC1 | inactive | inactive | – |
| Cn1cnc(-c2cc3nccc(Oc4ccc(NC(=S)NC(=O)Cc5ccccc5)cc4F)c3s2)c1 | inactive | inactive | inactive |
| CC[C@H]1OC(=O)[C@H](C)[C@@H](O[C@H]2C[C@@](C)(OC)[C@@H](O)[C@H](C)O2)[C@H](C)[C@@H](O[C@@H]2O[C@H](C)C[C@H](N(C)C)[C@H]2O)[C@](C)(O)C[C@H](C)C(=NOCOCCOC)[C@H](C)[C@@H](O)[C@]1(C)O | inactive | inactive | – |
| CSc1cccc(Nc2ncc3cc(-c4c(Cl)cccc4Cl)c(=O)n(C)c3n2)c1 | inactive | inactive | – |
| COc1cc2ncnc(Nc3cc(Br)c(O)c(Br)c3)c2cc1OC | inactive | inactive | inactive |
| OC[C@H]1O[C@@H](Oc2ccc(O)cc2)[C@H](O)[C@@H](O)[C@H]1O | inactive | inactive | – |
| CC[C@]1(O)C[C@H]2CN(CCC3=c4ccccc4=N[C]3[C@@](C(=O)OC)(c3cc4c(cc3OC)N(C)[C@H]3[C@@](O)(C(N)=O)[C@H](O)[C@]5(CC)C=CCN6CC[C@]43[C@@H]65)C2)C1 | inactive | inactive | – |
| COc1ccc2ccc(=O)oc2c1CC=C(C)C | inactive | inactive | – |
| Cc1ccccc1C(=O)c1ccc(Nc2ccc(Br)cc2N)cc1Cl | inactive | inactive | 15.1 µM (active) |
| Nc1ccc(-c2ccc3ncc4ccc(=O)n(-c5cccc(C(F)(F)F)c5)c4c3c2)cn1 | inactive | inactive | – |
| Cc1cnc(Nc2cccc(CN3CCOCC3)c2)nc1Nc1cccc(S(=O)(=O)NC(C)(C)C)c1 | inactive | inactive | – |
| CN(C)CC[C@H](CSc1ccccc1)Nc1ccc(S(=O)(=O)NC(=O)c2ccc(N3CCN(Cc4ccccc4-c4ccc(Cl)cc4)CC3)cc2)cc1[N+](=O)[O-] | inactive | inactive | – |
| Cc1csc(-c2nnc(Nc3ccc(Oc4ncccc4-c4ccnc(N)n4)cc3)c3ccccc23)c1 | inactive | inactive | – |

| SMILES | Potency [1] | Potency [2] | Potency [3] |
| --- | --- | --- | --- |
| COc1cc([C@@H]2c3cc4c(cc3[C@@H](O[C@@H]3O[C@@H]5CO[C@@H](C)O[C@@H]5[C@H](O)[C@@H]3O)[C@H]3COC(=O)[C@H]23)OCO4)cc(OC)c1O | inactive | inactive | – |
| OCCn1cc(-c2ccc3c(c2)CCC3=NO)c(-c2ccncc2)n1 | inactive | inactive | – |
| CCN1C[C@H](C)n2c(c(O)c3c(=O)n(Cc4ccc(F)c(Cl)c4)nc(C(=O)NC)c32)C1=O | inactive | inactive | – |
| CCN1CCC(n2cc(CNc3cc(Cl)c4ncc(C#N)c(Nc5ccc(F)c(Cl)c5)c4c3)nn2)CC1 | inactive | inactive | 12 µM (active) |
| CC[C@H](CC#N)OC(=O)N[C@@H](C)c1cccc(NC(=O)Nc2ccc(-c3cnco3)c(OC)c2)c1 | inactive | inactive | 0.338 µM (active) |
| CN1N=C(N)c2cn([C@@H]3O[C@H](COP(=O)(O)O)[C@@H](O)[C@@H]3O)c3ncnc1c23 | inactive | inactive | – |
| O=C1NC(=O)C(=Cc2ccc(-c3ccc(F)cc3O)o2)S1 | inactive | inactive | – |
| COc1c(C)cnc(Cn2cnc3c(Cl)nc(N)nc32)c1C | inactive | inactive | – |
| CCNC(=O)[C@H]1O[C@@H](n2cnc3c(N)nc(NCCc4ccc(CCC(=O)O)cc4)nc32)[C@H](O)[C@H]1O | inactive | inactive | – |
| COc1cc2c(cc1OC)[C@@H]1Cc3ccc(OC)c(OC)c3CN1CC2 | inactive | inactive | – |
| COc1ccc(CCN(C)CCCOc2ccc(S(=O)(=O)c3[nH]c4ccccc4c3C(C)C)cc2)cc1OC | – | inactive | – |
| O=C(c1ccc(F)c(F)c1Nc1ccc(I)cc1F)N1CC(O)([C@H]2CCCCN2)C1 | – | inactive | 3.01 µM (active) |
| CC(=O)N1CCN(c2ccc(OCc3nn(C)c(C)c3-c3cccc4c(CCCOc5cc(C)c(Cl)c(C)c5)c(C(=O)O)n(Cc5cccnc5)c34)cc2)CC1 | – | inactive | – |
| CC(=O)OCC(=O)[C@@]12OC(C)(C)O[C@H]1C[C@H]1[C@@H]3C[C@H](F)C4=CC(=O)C=C[C@]4(C)[C@@]3(F)[C@@H](O)C[C@@]12C | – | inactive | – |
| CN1c2ccccc2C(=O)N2CCc3c([nH]c4ccccc34)C21 (configuration not stated) | – | inactive | – |
| Fc1ccc(CNc2ncnc3ccc(F)cc23)cc1 | – | inactive | 16.9 µM (active) |
| CC1=C[C@@H]2[C@@H]([C@@H](O)C[C@@]3(C)[C@H]2C[C@@H](C)[C@]3(O)C(=O)CO)[C@@]2(C)Cc3cnn(-c4ccccc4)c3C=C12 | – | inactive | – |
